Measurements from PubChem BioAssay AID493085 (Broad Institute, 2011).
Out of some 2,400 compounds screened, about 360 (15%) were called active. Another 5% or so got no clear call; they are omitted.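 The calls were made as follows: active = falling-signal curve with half-maximal concentration at or below ten times the top tested dose; inconclusive = flat fit at 30 to 70% inhibition, or poor fit; inactive = signal rise, flat within 30%, or potency beyond limit.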 Not all results are given here. Entries with a potency or affinity are not part of this list.

Experiment: Tet-On RFP internal-standard readout, HSF1 screen, dose response, cell-based, NIH3T3 R4, HSE-GFP and Tet-On RFP, cherry-pick, set 3 (AID 493085);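 also: cells heat shocked 2 h at 42 °C with doxycycline to induce reporters; 0% = neutral control wells and -100% = didemnin B control at 400 nM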
Conditions: NIH3T3 R4 HSE-GFP/Tet-RFP reporter, fluorescence, 48 h; series mostly up to 19.5 µM; activity change, negative = inhibition: at the top concentration

Activity change, negative = inhibition, inactive:
CCOC(=O)c1ccc(Cl)c(NC(=O)c2cccnc2)c1 -3.1%, CCc1ccc(NC(=O)CSc2ccc(-c3cccnc3)nn2)cc1 4.37%, Cc1ccc(NC(=O)c2cc(NC(=O)c3ccco3)ccc2N2CCOCC2)cc1 -3%, O=C(NC(=S)Nc1ccc2oc(=O)ccc2c1)c1cc2ccccc2o1 15.4%, O=c1c2c3c(sc2nc(NCCOCCO)n1Cc1ccco1)CCCCC3 10.9%, COc1ccc(NC(=O)c2cc3cc(OC)ccc3oc2=N)cc1 -4.04%, COc1cccc(/C=C/C(=O)NCc2ccc3c(c2)OCO3)c1 -6.73%, CCOC(=O)/C(C#N)=C/c1cc(C)n(-c2ccccc2)c1C -2.19%, Cc1cccc(NC(=O)c2sc(-c3ccccc3)nc2-c2ccc([N+](=O)[O-])cc2)c1 -7.95%, OC1(c2ccc(Br)cc2)CCN(Cc2cccc(Br)c2)CC1 -3.81%, Cn1ccnc1SCC(=O)N(C1CCCCC1)C1CCCCC1 -3.07%, COc1cc(C(=O)N(C)C2CCCN(Cc3ccccc3F)C2)cc(OC)c1OC (stereo unspecified) 3.93%, CS(=O)(=O)N(CC(=O)O)c1ccc(C23CC4CC(CC(C4)C2)C3)cc1 7.89%, O=C(CCC1CCCNC1)c1ccccc1 (stereo unspecified) 4.57%, CC(=O)c1cnn(-c2c(Cl)cc(Cl)cc2Cl)c1C 2.88%, CC(C)Oc1ccc(C(=O)O)cc1 -1.52%, NC(=O)c1ccsc1NC(=O)C1CCCCC1 3.52%, COC(=O)c1cccc(N2C(=O)C3CC=CCC3C2=O)c1 (stereo unspecified) -7.46%, COc1ccc(C(=O)Nc2ccccc2C(=O)N/N=C/c2ccc(O)c(OC)c2)cc1 -5.62%, O=C(N/N=C/c1ccc(F)cc1)c1ccc(OCc2ccccc2)cc1 -6.34%, O=C(N/N=C/c1cc([N+](=O)[O-])ccc1O)c1ccncc1 -7.98%, CCOc1cc(N2CCOCC2)c(OCC)cc1NC(=O)c1cc(-c2ccco2)nc2ccccc12 -12.4%, COC(=O)[C@H](C)NC(=O)NCCC1=CCCCC1 -2.47%, Cc1ccc(C(=O)/C=C/Nc2ccccn2)cc1 -0.009%, COC(=O)c1nn(-c2cccc(C(F)(F)F)c2)c(=O)cc1Sc1ccccn1 -0.462%, CCCCOc1ccc(C2C(=O)N(C3CCCCC3)CC(=O)N2CC2CCCO2)cc1 (stereo unspecified) 3.16%, CC(C)(C)N=C1NN=C(c2ccc(Cl)cc2)CS1 -0.077%, CCOC(=O)c1c(C)[nH]c(C2=NNC(=Nc3cccc(Cl)c3)SC2)c1C 6.15%, CC(C)(C)c1ccccc1NC(=O)NC1CCN(Cc2c(F)cccc2Cl)CC1 6.36%, COc1ccccc1NC1=C(Cl)C(=O)N(C2CCCCC2)C1=O -7.56%, CCOC(=O)Cc1csc(NC(=O)c2sc3nc4ccc(CC)cc4cc3c2N)n1 0.721%
